Measurements: PubChem BioAssay (EPA / NIEHS)
Active and inactive are the calls of the source. Rule for the calls: active = hit-call score of the fitted dose curve at least 0.9, where 1 is the maximum; inactive = score below 0.9.

Experiment: ATG_TA_CIS: Attagene CIS-FACTORIAL HepG2 Assay for human TA Basal Promoter (AID 2282964)
Conditions: HepG2 Attagene CIS-factorial TA basal promoter reporter; actives raise or lower the signal
Method in brief: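 Transient MRTU transfection of HepG2 preceded 24 h compound exposure. Reporter mRNA levels were then read by RT-PCR with capillary electrophoresis, and this background-control endpoint was fitted bidirectionally to DMSO.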

Structure (SMILES) | outcome
N#[N+]c1ccc2c(S(=O)(=O)[O-])cccc2c1O | inactive
COCc1c(C(C)C)nc(C(C)C)c(/C=C/[C@@H](O)C[C@@H](O)CC(=O)O)c1-c1ccc(F)cc1 | inactive
Cc1ccc([N+](=O)[O-])cc1S(=O)(=O)O | inactive
CCC(CO)CO | inactive
O=S(=O)(O)c1cc(S(=O)(=O)O)c2ccc3c(S(=O)(=O)O)cc(S(=O)(=O)O)c4ccc1c2c43 | inactive
NC(=O)N=NC(N)=O | inactive
CCCCC(CC)COC(=O)c1ccccc1 (centres undefined) | inactive
Oc1ccc(Cl)cc1Cc1cc(Cl)ccc1O | inactive
CCCOCCOCCOCCO | inactive
Cc1ccc2c(c1)C(=O)c1ccccc1C2=O | inactive
CC(C)c1ccc(C=O)cc1 | inactive
[Cl][Nd]([Cl])[Cl] | inactive
O=Cc1ccc(CO)o1 | inactive
CCN(CC#N)c1cccc(C)c1 | inactive
CCC(C)C=O (centres undefined) | inactive
CCc1c(C(=O)O)c(=O)cnn1-c1ccc(Cl)cc1 | inactive
Nc1ccc(N)c(Cl)c1 | inactive
CC(=O)OCC(C)OC(C)=O (centres undefined) | inactive
NC(=O)OCC(COC(N)=O)c1ccccc1 | inactive

Structure (SMILES) | outcome
c1ccc(-c2ccccn2)nc1 | inactive
C=CC(C)(C)C | inactive
CC(C)(Oc1ccc(C2CC2(Cl)Cl)cc1)C(=O)O (centres undefined) | inactive
CCCCCCCCCCCCCCCC(=O)OCC | inactive
CCO[Si](CCCN=C=O)(OCC)OCC | inactive
c1cc(N(CC2CO2)CC2CO2)ccc1OCC1CO1 (centres undefined) | inactive
C=CCCCCCCCCC(=O)OCCCC | inactive
C=C(C)CCO | inactive
CCCc1ccc(OC)cc1 | inactive
CCC(CC)C(=O)O | inactive
C=C(C)[C@H]1CC=C(C)CC1 | inactive
O=C(Cl)c1cc(C(=O)Cl)cc(C(=O)Cl)c1 | inactive
CCCC(=O)OCc1ccccc1 | inactive
CCCOC(=O)CCCCC(=O)OCCC | inactive
SCCc1cnccn1 | inactive
CC[C@H]1OC(=O)[C@H](C)[C@@H](O[C@H]2C[C@@](C)(OC)[C@@H](O)[C@H](C)O2)[C@H](C)[C@@H](O[C@@H]2O[C@H](C)C[C@H](N(C)C)[C@H]2O)[C@](C)(O)C[C@@H](C)C(=NOCOCCOC)[C@H](C)[C@@H](O)[C@]1(C)O | inactive
COC(=O)C1=C(C)NC(C)=C(C(=O)OCC(C)C)C1c1ccccc1[N+](=O)[O-] (centres undefined) | inactive
O=C(O)Cc1c(Cl)ccc(Cl)c1Cl | inactive

Experiment: ATG_TCF_b_cat_CIS: Attagene CIS-FACTORIAL HepG2 Assay for human T-Cell-Factor with beta-catenin (TCF/b-cat) (AID 2282965)
Conditions: HepG2 TCF/beta-catenin cis-reporter transcription, actives raise or lower the signal
Method in brief: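 HepG2, transient MRTU transfection, cis-element-driven reporters (endogenous TFs). 24 h compound exposure. Readout: reporter mRNA by RT-PCR + 6-FAM primer extension, HpaI digest, capillary electrophoresis. Gain/loss fit vs DMSO baseline.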

Structure (SMILES) | outcome | AC50
N#[N+]c1ccc2c(S(=O)(=O)[O-])cccc2c1O | inactive | –
COCc1c(C(C)C)nc(C(C)C)c(/C=C/[C@@H](O)C[C@@H](O)CC(=O)O)c1-c1ccc(F)cc1 | inactive | –
Cc1ccc([N+](=O)[O-])cc1S(=O)(=O)O | inactive | –
CCC(CO)CO | inactive | –
CCCCC(CC)COC(=O)c1ccccc1 (centres undefined) | inactive | –
Oc1ccc(Cl)cc1Cc1cc(Cl)ccc1O | – | 18.8 µM (active)
Cc1ccc2c(c1)C(=O)c1ccccc1C2=O | inactive | –
CC(C)c1ccc(C=O)cc1 | inactive | –
[Cl][Nd]([Cl])[Cl] | inactive | –
O=Cc1ccc(CO)o1 | inactive | –
CCC(C)C=O (centres undefined) | inactive | –
CCc1c(C(=O)O)c(=O)cnn1-c1ccc(Cl)cc1 | inactive | –
Nc1ccc(N)c(Cl)c1 | inactive | –
CC(=O)OCC(C)OC(C)=O (centres undefined) | inactive | –
c1ccc(-c2ccccn2)nc1 | inactive | –
C=CC(C)(C)C | inactive | –

Structure (SMILES) | outcome | AC50
CC(C)(Oc1ccc(C2CC2(Cl)Cl)cc1)C(=O)O (centres undefined) | inactive | –
CCO[Si](CCCN=C=O)(OCC)OCC | inactive | –
c1cc(N(CC2CO2)CC2CO2)ccc1OCC1CO1 (centres undefined) | – | 12.6 µM (active)
C=C(C)CCO | inactive | –
CCCc1ccc(OC)cc1 | inactive | –
COC(=O)/C=C\C(=O)O | inactive | –
CCC(CC)C(=O)O | inactive | –
C=C(C)[C@H]1CC=C(C)CC1 | inactive | –
O=C(Cl)c1cc(C(=O)Cl)cc(C(=O)Cl)c1 | inactive | –
NC(=O)NNC(N)=O | inactive | –
CCCC(=O)OCc1ccccc1 | inactive | –
CCCOC(=O)CCCCC(=O)OCCC | inactive | –
SCCc1cnccn1 | inactive | –
CC[C@H]1OC(=O)[C@H](C)[C@@H](O[C@H]2C[C@@](C)(OC)[C@@H](O)[C@H](C)O2)[C@H](C)[C@@H](O[C@@H]2O[C@H](C)C[C@H](N(C)C)[C@H]2O)[C@](C)(O)C[C@@H](C)C(=NOCOCCOC)[C@H](C)[C@@H](O)[C@]1(C)O | inactive | –
COC(=O)C1=C(C)NC(C)=C(C(=O)OCC(C)C)C1c1ccccc1[N+](=O)[O-] (centres undefined) | inactive | –
O=C(O)Cc1c(Cl)ccc(Cl)c1Cl | inactive | –

Experiment: ATG_TAL_CIS: Attagene CIS-FACTORIAL HepG2 Assay for human TAL Basal Promoter (AID 2282966);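 note: background control endpoint measuring basal TAL promoter reporter mRNA not a specific factor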
Conditions: HepG2 Attagene cis-factorial TAL promoter reporter; actives raise or lower the signal
Method in brief: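 HepG2 cells were transiently transfected with promoter-driven multiplexed reporter units and dosed for 24 h. Reporter mRNA was measured by RT-PCR with capillary electrophoresis fluorescence; bidirectional fits used DMSO as baseline, serving as a background control.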

Structure (SMILES) | outcome | AC50
N#[N+]c1ccc2c(S(=O)(=O)[O-])cccc2c1O | inactive | –
COCc1c(C(C)C)nc(C(C)C)c(/C=C/[C@@H](O)C[C@@H](O)CC(=O)O)c1-c1ccc(F)cc1 | inactive | –
Cc1ccc([N+](=O)[O-])cc1S(=O)(=O)O | inactive | –
CCC(CO)CO | inactive | –
O=S(=O)(O)c1cc(S(=O)(=O)O)c2ccc3c(S(=O)(=O)O)cc(S(=O)(=O)O)c4ccc1c2c43 | inactive | –
NC(=O)N=NC(N)=O | inactive | –
CCCCC(CC)COC(=O)c1ccccc1 (centres undefined) | inactive | –
Oc1ccc(Cl)cc1Cc1cc(Cl)ccc1O | inactive | –
CCCOCCOCCOCCO | inactive | –
Cc1ccc2c(c1)C(=O)c1ccccc1C2=O | inactive | –
CC(C)c1ccc(C=O)cc1 | inactive | –
[Cl][Nd]([Cl])[Cl] | inactive | –
O=Cc1ccc(CO)o1 | inactive | –
CCN(CC#N)c1cccc(C)c1 | inactive | –
CCC(C)C=O (centres undefined) | inactive | –
CCc1c(C(=O)O)c(=O)cnn1-c1ccc(Cl)cc1 | inactive | –
Nc1ccc(N)c(Cl)c1 | inactive | –
CC(=O)OCC(C)OC(C)=O (centres undefined) | inactive | –
NC(=O)OCC(COC(N)=O)c1ccccc1 | inactive | –
c1ccc(-c2ccccn2)nc1 | inactive | –

Structure (SMILES) | outcome | AC50
C=CC(C)(C)C | inactive | –
CC(C)(Oc1ccc(C2CC2(Cl)Cl)cc1)C(=O)O (centres undefined) | inactive | –
CCCCCCCCCCCCCCCC(=O)OCC | inactive | –
CCO[Si](CCCN=C=O)(OCC)OCC | inactive | –
c1cc(N(CC2CO2)CC2CO2)ccc1OCC1CO1 (centres undefined) | inactive | –
C=CCCCCCCCCC(=O)OCCCC | inactive | –
C=C(C)CCO | inactive | –
CCCc1ccc(OC)cc1 | inactive | –
COC(=O)/C=C\C(=O)O | inactive | –
CCC(CC)C(=O)O | inactive | –
C=C(C)[C@H]1CC=C(C)CC1 | inactive | –
O=C(Cl)c1cc(C(=O)Cl)cc(C(=O)Cl)c1 | inactive | –
CCCCC(CC)COC(=O)c1ccccc1O (centres undefined) | inactive | –
NC(=O)NNC(N)=O | inactive | –
CCCC(=O)OCc1ccccc1 | inactive | –
CCCOC(=O)CCCCC(=O)OCCC | inactive | –
SCCc1cnccn1 | – | 100 µM (active)
CC[C@H]1OC(=O)[C@H](C)[C@@H](O[C@H]2C[C@@](C)(OC)[C@@H](O)[C@H](C)O2)[C@H](C)[C@@H](O[C@@H]2O[C@H](C)C[C@H](N(C)C)[C@H]2O)[C@](C)(O)C[C@@H](C)C(=NOCOCCOC)[C@H](C)[C@@H](O)[C@]1(C)O | inactive | –
COC(=O)C1=C(C)NC(C)=C(C(=O)OCC(C)C)C1c1ccccc1[N+](=O)[O-] (centres undefined) | inactive | –
O=C(O)Cc1c(Cl)ccc(Cl)c1Cl | inactive | –
